Source: PubChem
Only some compounds are listed: those with a hit (about 1.9% of all), similar ones and a draw of the others.
EP2 mod – modulates human prostaglandin E2 receptor EP2 signaling | P43116 | 260,000 compounds, 0.83% hits | AID 940 | EP2-expressing cells, cAMP HTRF FRET, PGE2 co-stimulation | induction, % at 25 µM;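 active = compounds whose cAMP rise, as percent of the full-agonist control response, exceeds 60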;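 also: rat C6 glioma line stably carrying human EP2 under a CMV promoter; the protocol text gives 20 µM as final concentration; 100% = response of wells given 1 µM PGE2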
Furin inhibitor – human furin inhibition | purified furin, fluorogenic substrate cleavage | inhibition, % at 20 µM or 30 µM | 220,000 compounds, 0.061% hits; in the data active = inhibition above about 25%
Target sequence (P09958 108-714 limits assumed): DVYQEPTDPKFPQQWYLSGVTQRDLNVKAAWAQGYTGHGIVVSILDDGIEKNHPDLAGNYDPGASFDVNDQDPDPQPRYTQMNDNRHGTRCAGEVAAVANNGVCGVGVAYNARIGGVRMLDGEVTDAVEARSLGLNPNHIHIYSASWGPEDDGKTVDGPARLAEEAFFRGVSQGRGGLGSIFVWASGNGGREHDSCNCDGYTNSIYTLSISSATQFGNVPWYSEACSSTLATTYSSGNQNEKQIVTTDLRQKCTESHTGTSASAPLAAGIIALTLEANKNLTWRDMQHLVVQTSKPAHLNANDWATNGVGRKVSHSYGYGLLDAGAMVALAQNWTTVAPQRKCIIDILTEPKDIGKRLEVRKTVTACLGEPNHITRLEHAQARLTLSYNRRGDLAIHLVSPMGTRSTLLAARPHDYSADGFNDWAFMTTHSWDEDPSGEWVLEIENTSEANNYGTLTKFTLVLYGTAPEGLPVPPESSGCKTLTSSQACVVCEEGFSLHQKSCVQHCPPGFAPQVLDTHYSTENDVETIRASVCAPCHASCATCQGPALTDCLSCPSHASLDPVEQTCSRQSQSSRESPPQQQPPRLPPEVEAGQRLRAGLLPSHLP
Efa HMGR inh – blocks class II HMG-CoA reductase of Enterococcus faecalis | inhibition, % at 10 µM | purified E. faecalis HMGR, NADPH absorbance 340 nm kinetic | 190,000 compounds, 0.41% hits;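 active = inhibition above a set limit, the median over all tested compounds plus 3 SD, cut at about 9.5% in these data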;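 also: enzyme runs in reverse so mevalonate oxidation gives rising NADPH absorbance; 0% = complete reaction with DMSO and 100% = background rate lacking mevalonate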
Calpain2 inh – inhibitors of pig calpain II; purified calpain II, fluorogenic peptide substrate, 30 min; AID 1236; inhibition, % at 16 µM; 220,000 compounds, 0.37% hits;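 active = inhibition above about 50%, limit read from the data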
EP2 antag – EP2 receptor (human) inhibition; P43116; C6 glioma cells expressing human EP2, cAMP TR-FRET; cells stimulated with saturating PGE2; inhibition, % at 25 µM; 260,000 compounds, 0.52% hits; AID 1422;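 active = percent inhibition above 40 after rounding to a whole number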;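 also: rat C6 glioma host cells with rolipram phosphodiesterase inhibitor present; the protocol text gives 20 µM as final concentration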
* marks the source's active call; other numbers are inactive results; / = not tested or not shown; ! = a repeat was not active.

SMILES | EP2 mod | Furin inhibitor | Efa HMGR inh | Calpain2 inh | EP2 antag
CCCN1CCC[C@@H]2Cc3nc(N)ncc3C[C@H]21 | 66* | / | / | / | 15
Cc1cc2c(C(C)C)c(O)c(O)c(C=O)c2c(O)c1-c1c(C)cc2c(C(C)C)c(O)c(O)c(C=O)c2c1O | 7 | -3 | 7 | 55*! | 47*!
COc1cc2c(cc1OC)[C@@H]1C(=O)c3ccc4oc(C(C)C)cc4c3O[C@@H]1CO2 | 3 | / | / | / | 14
CCCC(=O)N(C)C1=Nc2ccc(Cl)cc2C(c2ccccc2)=[N+]([O-])C1 | 9 | -23 | / | -17 | 4
O=[N+]([O-])c1cc(-c2ccc([As](=O)(O)O)cc2)ccc1[As](=O)(O)O | -3 | -21 | / | -9 | 47*!
C[C@]12CC[C@H](O)CC1=CC[C@@H]1[C@@H]2CC[C@@]2(C)[C@H]1CC[C@]2(C)O | / | / | / | / | 15
CCCCC[CH2][Hg][n+]1c[nH]c2nc(N)[nH]c(=S)c21 | -28 | / | / | / | 100*
Cc1cccc(OCC(=O)N2CCN(C(C)C)CC2)c1 | 2 | / | / | / | 9
COc1ccc(C[C@@H]2c3cc(O)c(OC)cc3CCN2C)cc1O | 17 | -20 | 20* | 5 | 10
Cc1ccccc1C(=O)NC(Oc1ccccc1)C(Cl)(Cl)Cl (stereo not drawn) | 63* | -30 | -5 | -2 | 5
CCC(C)[C@H]1O[C@]2(C=C[C@@H]1C)C[C@@H]1C[C@@H](C/C=C(\C)[C@@H](OC3C[C@H](OC)C(O[C@H]4C[C@H](OC)[C@@H](O)[C@H](C)O4)[C@H](C)O3)[C@@H](C)/C=C/C=C3\CO[C@@H]4[C@H](O)C(C)=C[C@@H](C(=O)O1)[C@]34O)O2 (stereo partly drawn) | -7 | / | / | / | 10
CN(CCC(=O)O)C1=Nc2ccc(Cl)cc2C(c2ccccc2)=[N+]([O-])C1 | 14 | / | / | / | 50*
O=C(O)[C@@H](Br)[C@H](Br)C(=O)O | 20 | / | / | / | 16
COc1ccccc1CN(CCN(C)C)C(=O)Cc1c(C)[nH]c2ccc(C)cc12 | -45 | / | / | / | 7
COc1ccc2[nH]c(C)c(CCN3CCC(=O)C(C)C3C)c2c1 (stereo not drawn) | -31 | -22 | 3 | 60* | 13
O=C(Nc1cccc(C(F)(F)F)c1)c1cccn(Cc2ccc3c(c2)OC(F)(F)O3)c1=O | 12 | -10 | 1 | 52* | 4
CN1CCc2cc(O)cc3c2[C@H]1Cc1ccc(O)c(O)c1-3 | 13 | / | / | / | 102*!
Cc1nc(-c2ccc(F)cc2)c(CC(=O)N(CCN(C)C)C2CCCC2)s1 | -24 | / | / | / | 7
Cc1ccccc1-n1nc(C)c(CC(=O)N(CCN(C)C)Cc2ccc(F)cc2)c1C | -50 | / | / | / | 11
CC(=O)CC(=O)C1C(=O)N(C)C(=O)N(C)C1=O | 10 | -32 | 11* | -11 | 5
COc1cc(C2C(C#N)=C(N)Oc3n[nH]c(C)c32)cc(Cl)c1O (stereo not drawn) | -9 | / | / | / | 7
COC(=O)[C@H]1C[C@@H]1[C@H](NP(=O)(c1ccccc1)c1ccccc1)c1ccccc1 | 15 | -19 | -3 | -3 | 6
C[C@@H]1CC(Cl)CC[C@H]1C(=O)OC(C)(C)C (stereo partly drawn) | 25 | / | / | / | 11
O=C1/C(=C/c2ccc(Cl)c(Cl)c2)N2CCC1CC2 | -96 | / | / | / | 17
CN1CCC23CCCC[C@H]2C1Cc1ccc(O)cc13 (stereo partly drawn) | 19 | / | / | / | 12
SMILES | EP2 mod | Furin inhibitor | Efa HMGR inh | Calpain2 inh | EP2 antag
COCCOc1cc(CN2C3CCC2CC(O)(c2ccccc2F)C3)ccc1OC (stereo not drawn) | 21 | / | / | / | 11
Nc1ccccc1O.O.O=C(O)[C@H]1[O][Sb][O][C@H]1C(=O)O | -4 | / | / | / | 54*
C[C@@H]1[C@H]2C=C[C@@H]1[C@H](c1c3ccc(=O)c(O)c-3oc3c(O)c(O)ccc13)[C@@H]2C(=O)O | -10 | / | / | / | 45*
OCC[n+]1c2ccccc2nc2ccc(N3CCOCC3)cc21 | -117 | -16 | / | 21 | 101*
O=C(Nc1ccc(C(F)(F)F)cc1)c1cccn(Cc2ccc3c(c2)OC(F)(F)O3)c1=O | 6 | -15 | -1 | 18 | 14
O=C(CN1C2CCC1CC(O)(c1ccco1)C2)Nc1ccc(F)cc1 (stereo not drawn) | -82 | / | / | / | /
Cc1ccc(S(=O)ON2CCC(C(=O)O)(c3ccccc3)CC2)cc1 (stereo not drawn) | 20 | / | / | / | 45*
CC(=O)Nc1cc([As](=O)(O)O)ccc1O | 19 | -8 | -5 | 24 | 8
CC12CCCCC1(Br)[N+](=O)N2[O-] (stereo not drawn) | 19 | / | / | / | 10
CC(=O)O[C@@H]1C2CC[C@@H]3C1(C[C@@H](O)[C@@]1(O)[C@@H](C[C@H](O)C1(C)C)[C@]3(C)O)C[C@@]2(C)O (stereo partly drawn) | -6 | / | / | / | 9
CO[C@H]1[C@H](O)[C@@H](O[C@@H]2[C@@H](Oc3cccc4c(O)c5c(=O)oc6ccc(C)c7c(=O)oc(c34)c5c67)O[C@@H](C)[C@H](O)[C@H]2O)O[C@@H](C)[C@@H]1O | 8 | / | / | / | 44*
